Data: PubChem BioAssay (Tox21)
Results filed as inconclusive are left out. Unmarked numbers belong to inactive results. Calls come from the whole dose curve; as a rule, active = well fitted cell-killing curve with a large enough effect in the repeat runs; inconclusive = weak or mixed curves, or effect the other way; inactive = flat fitted curve, though single readings scatter.

assay: Human pregnane X receptor (PXR) small molecule agonists, qHTS cell viability counter screen (AID 1346977); conditions: PXR-Luc HepG2 viability, CellTiter-Fluor, 24 h; series mostly up to 92.4 µM; activity change, negative = cytotoxicity: at the top concentration; note: nearly all actives have a fitted effect of over 50% in size
From the text: U.S. Tox21 Program National Center for Advancing Translational Sciences [NCATS] NIH Chemical Genomics Center [NCGC] U.S. Environmental Protection Agency [EPA] National Institutes of Environmental Health Sciences [NIEHS] National Toxicology Program [NTP] U.S. Food and Drug Administration [FDA] Tox21 Assay Overview: The human pregnane X receptor (hPXR) regulates the expression of several drug metabolizing enzymes and induction of these proteins is a major mechanism for developing drug resistance in cancer. One such key enzyme catalyzing the drug metabolism is cytochrome P450 3A4 (CYP3A4). Changes in CYP3A4 expression affect drug metabolism, thereby reducing the therapeutic efficacy and altering toxicological response to a drug and which finally causes adverse drug interaction. To screen Tox21 libraries for compounds that activate hPXR-mediated CYP3A4 gene expression, PXR-Luc HepG2 cells were used. Also cytotoxicity of the compounds was tested in parallel by measuring the cell viability using CellTiter-Fluor assay system in the same wells.
Tox21 Assay Protocol Summary: PXR-Luc HepG2 cells were dispensed at 2,000 per well in 5uL of assay medium containing 5% charcoal-stripped FBS into white solid bottom 1536-well plates (Corning Life Sciences, Corning, NY) using a Multidrop Combi (Thermo Scientific, Waltham, MA) dispenser. The assay plates were incubated at 37 C and 5% CO2 for 5hr, and then 23nL of compounds dissolved in DMSO and positive control were transferred using a Pintool station (Wako, San Diego, CA). The assay plates were incubated at 37C and 5% CO2 for 24hr. For cytotoxicity read, after 23hr incubation at 37C, 1uL CellTiter-Fluor reagent (Promega Corporation, Madison, WI) was added to each well of the assay plates using Flying Reagent Dispenser (FRD, Aurora Discovery, San Diego, CA). After 1hr incubation at 37C and 5% CO2, the fluorescence signal was quantified using a ViewLux plate reader (PerkinElmer, Shelton, CT).
% is set by controls: 0 for no effect and ±100 for the full control effect.

Structure (SMILES) | activity change, negative = cytotoxicity
C[C@@H](Oc1ccc(CNC(=O)c2cccnc2Oc2ccc3c(c2)OCO3)c(F)c1)C(=O)O | 1.48%
Cc1cc(NC(=O)C2=C(O)c3ccccc3S(=O)(=O)N2C)no1 | 0.775% [at 42.5 µM]
CC(CO)c1ccccc1 (stereo not given) | 5.62%
CC(COC(C)(C)C)OCCCO (stereo not given) | 4.12%
Cc1ccccc1N=O | 5.85%
O=C(/N=N/C(=O)OCc1ccccc1)OCc1ccccc1 | 7.69%
C=Cc1ccccn1 | 6.19%
CCOC(=O)c1ccc(OC(=O)CCCCCN=C(N)N)cc1 | 12.2% [at 42.5 µM]
NS(=O)(=O)c1ccc(NC(=O)CCC(=O)O)cc1 | 0.693% [at 42.5 µM]
O=C(Nc1ccc(Cl)c(Cl)c1)C1CC1 | -5.83% [at 42.5 µM]
N[C@@H](CCC(=O)N[C@@H](CS)C(=O)NCC(=O)O)C(=O)O | 1.19% [at 19 µM]
CCn1ccc(NS(=O)(=O)c2ccc(N)cc2)nc1=O | 4.6% [at 42.5 µM]
O=C(O)c1ccc(Cl)cc1Cl | 6.47%
CC(=O)/C=C/C1C(C)=CCC(C)C1(C)C (stereo not given) | -1.42%
C=CC(OCC)OCC | -1.52%
COc1ccc2c(c1)C(=O)N(CCc1ccc(S(=O)(=O)NC(=O)NC3CCCCC3)cc1)C(=O)C2(C)C | -1.84% [at 42.5 µM]
CCCCCCN | 4.87%
CCOc1cc([N+](=O)[O-])c(OCC)cc1N1CCOCC1 | -11.2%
C[C@H](CCC(=O)O)[C@H]1CC[C@H]2[C@@H]3C(=O)C[C@@H]4CC(=O)CC[C@]4(C)[C@H]3CC(=O)[C@]12C | 12.6% [at 42.5 µM]
CCCCCCOC(=O)CC | 1.31%

Structure (SMILES) | activity change, negative = cytotoxicity
CC(=O)Nc1ccc(S(=O)(=O)Cl)cc1 | 1.83%
CC(C)C[C@H](NC(=O)CNC(=O)[C@H](Cc1ccc(O)cc1)NC(=O)[C@H](CO)NC(=O)[C@H](Cc1c[nH]c2ccccc12)NC(=O)[C@H](Cc1cnc[nH]1)NC(=O)[C@@H]1CCC(=O)N1)C(=O)N[C@@H](CCCN=C(N)N)C(=O)N1CCC[C@H]1C(=O)NCC(N)=O (stereo in doubt) | 15.7% [at 42.5 µM]
O=C1c2ccccc2C(=O)c2cc(S(=O)(=O)O)ccc21 | -10.5%
O=P(O)(O)OP(=O)(O)O | 6.07%
O=C(O)CCSSCCC(=O)O | 5.08%
COC(=O)C1CC(=O)C(C(=O)OC)CC1=O (stereo not given) | 1.52% [at 8.39 µM]
Cc1cccc(C)c1NC(=O)c1ccccc1C(=O)O | 3.13% [at 42.5 µM]
C[Si](C)=O | 7.41% [at 8.39 µM]
O=C(OCC1(COC(=O)c2cccnc2)CCCC(COC(=O)c2cccnc2)(COC(=O)c2cccnc2)C1O)c1cccnc1 | -0.611% [at 42.5 µM]
CC1=CCC(C(C)C)=CC1 | -0.308%
CC1=C(C(=O)O)N2C(=O)[C@@H](NC(=O)[C@H](N)c3ccc(O)cc3)[C@H]2SC1 | -0.564% [at 42.5 µM]
O=C1CCCC(=O)O1 | 0.503%
COCCOCCOCCOCCOCCO | -0.906%
CC(C)OC(=O)CCCCC(=O)OC(C)C | 6.56%
O=C(NCC(O)CO)c1c(I)c(C(=O)NCC(O)CO)c(I)c(N(CCO)C(=O)CO)c1I (stereo not given) | 3.82% [at 42.5 µM]
CC(=O)c1sc(C)nc1C | 0.589%
CC(C)C(=O)OCCc1ccccc1 | 5.61%
CCCC/C=C\CCCCCCCCCC=O | 7.78%
Cc1ccc(S(=O)(=O)O)c(C)c1 | 18.1%
COCCOC(=O)C1=C(C)NC(C)=C(C(=O)OC(C)C)C1c1cccc([N+](=O)[O-])c1 (stereo not given) | -4.67% [at 42.5 µM]
